What all share (assay): NCI-60 one-dose screen, 48 h (100 = growth as untreated, 0 = no growth, -100 = all killed)
What all share (settings): 10 µM unless noted

Assay [1] concerns NCI-H23 lung.
Assay [2] has as its system NCI-H226 lung.
The subject of assay [3] is HOP-62 NSCLC.
The test system of assay [4] is NCI-H460 lung.
In assay [5] the test system is NCI-H522 lung.
Assay [6] relates to A549/ATCC NSCLC.
The test system of assay [7] is 786-0 renal.
For assay [8], the system named is DU-145 prostate.
For assay [9], the system named is K-562 leukemia.
For assay [10], the system named is MALME-3M melanoma.
Assay [11] relates to MDA-MB-231 breast.
In assay [12] the test system is RXF 393 renal.
The subject of assay [13] is SF-268 CNS.
Assay [14] relates to SF-295 CNS.
For assay [15], the system named is SF-539 CNS.
The subject of assay [16] is UACC-257 melanoma.
Assay [17] relates to M14 melanoma.
Assay [18] concerns HOP-92 NSCLC.
Assay [19] deals with COLO 205 colon.

About 83,000 compounds went through this panel and 20% of them were active in at least one assay; those are over-represented in the sample as a whole.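 Single-dose data. Exposure time 48 hours. Values below 10 considered active.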 Values without a mark were called inactive. The source made the active and inactive calls.

Regarding `C=C1C(=O)O[C@H]2[C@H]1CC/C(COC(=O)NCc1cn(C)c3ccccc13)=C\CC[C@@]1(C)O[C@@H]21`, the growth is 38.4% in assay [1]; 35.8% in [2]; 32.8% in assay [3]; 5.72% (active) in assay [4]; -80.2% (active) in [5]; 21% in assay [6]. In addition, the growth in [7] is -87.8% (active); in [8] it was -42.6% (active); in [9] it was -16.5% (active); in assay [10] it was -34.3% (active); in assay [11], -8.6% (active); in assay [12] it was -93.7% (active). In addition, the growth is 24.2% in [13]; 63.2% in assay [14]; -34.6% (active) in [15]; -15% (active) in assay [16]; -42.1% (active) in [17].

Consider `COc1cc(OC)cc(-c2ccc(-c3ccc(C(=N)N)s3)s2)c1`, for which the growth in assay [1] was -75.7% (active); in assay [2] it was -65.3% (active); in [3], -88.1% (active); in assay [4], -71.6% (active); in [18], -71% (active); in assay [7], -80.4% (active). For the same compound, the growth in [19] is -78.1% (active); in [8], -74.2% (active); in [9] it was -35.7% (active); in assay [10], -73.8% (active); in assay [11] it was -80.5% (active); in assay [12] it was -73.9% (active). Further, the growth is -76.5% (active) in assay [13], -78.5% (active) in assay [14], -92.2% (active) in [15] and -88.2% (active) in assay [17].

Take `CC(=O)Nc1ccc(/C=N/N2CCCCCC2)cc1`: the growth in assay [1] is 103%; in assay [2], 92%; in assay [3] it was 95.2%; in assay [4] it was 106%; in assay [5], 103%; in assay [6] it was 94.3%. The growth is 90.9% in assay [7]; 110% in assay [19]; 102% in assay [8]; 99.7% in assay [10]; 74.7% in assay [11]; 105% in assay [12]. Moreover, the growth in assay [13] is 99.4%; in [14] it was 94.3%; in assay [15], 83.6%; in assay [16] it was 114%; in assay [17] it was 106%.

With `CCOC(=O)N1C2CCC(C2)N1C(=O)OCC`, the growth was 104% in assay [1]; 91.9% in assay [2]; 108% in [3]; 108% in [4]; 91.5% in assay [5]; 107% in assay [6]. Besides, the growth is 101% in [7]; 110% in assay [19]; 104% in assay [8]; 94.6% in assay [9]; 104% in assay [10]; 115% in assay [11]. The growth in [12] was 106%; in assay [13], 97%; in assay [14], 106%; in [15], 132%; in assay [16], 107%; in [17] it was 108%.

`O=S1(=O)NCCCN1CCNc1nccc(-c2c(-c3cccc(O)c3)nc3sccn23)n1`: the growth in [1] was 83.7%; in assay [2], 84.9%; in assay [3] it was 118%; in assay [4], 67.1%; in [5] it was 76%; in assay [6], 124%. The growth in assay [7] is 59.3%; in assay [19], 32.6%; in assay [8] it was 74.2%; in assay [10], 17.3%; in assay [11], 50.7%; in assay [12] it was 64.3%. Further, the growth in [13] is 81.3%; in assay [14] it was 112%; in assay [15], 70.3%; in assay [16] it was 39.9%; in assay [17], 7.6% (active).

As for `COc1cc(OC)c2sc(-c3ccc(-n4cncc4-c4ccc(OC)c(N)c4)cc3)nc2c1`, the growth in assay [1] was 87.4%; in assay [2], 94%; in assay [3] it was 117%; in assay [4], 78%; in assay [5], 79.9%; in assay [6] it was 62.7%. Moreover, the growth in assay [7] was 79.2%; in assay [8], 93.5%; in [9], 54.7%; in [10], 82.4%; in assay [11], 75.5%; in assay [12], 75.4%. Moreover, the growth was 87.3% in assay [13]; 69.4% in assay [14]; 84.1% in [15]; 94.3% in assay [16]; 79.9% in assay [17].

Consider `c1cc(C2CCCCC2)ccc1-c1cnc2nonc2n1`, for which the growth is 38.7% in assay [1]; 47.5% in assay [2]; 18.5% in [3]; 14.4% in assay [4]; -2.99% (active) in assay [5]; 34.6% in [6]. Also, the growth in assay [7] is 13.5%; in assay [19], 2.48% (active); in assay [8], 13.8%; in assay [9], 5.7% (active); in assay [10], 48.8%; in assay [11] it was 18.6%. Also, the growth is -3.18% (active) in assay [12]; 32% in assay [13]; 28.3% in assay [14]; 0.0756% (active) in assay [15]; 42.6% in assay [16]; -16.7% (active) in [17].

Take `CCCCCCCCCCCC1=NC(C)(C)CN1CCO`: the growth is 65.1% in assay [1]; 88.2% in [2]; 56.4% in assay [3]; 46.2% in assay [4]; 69.2% in assay [5]; 89.9% in assay [6]. Besides, the growth was 70.4% in [7]; -57.7% (active) in [19]; 77.8% in [8]; 88.9% in assay [10]; 53.7% in assay [11]; 35.4% in assay [12]. Besides, the growth in [13] was 67.2%; in assay [14], 81.4%; in assay [15], 78.9%; in assay [16], 77.9%; in assay [17], 48.4%.

In the case of `CC(C)(C)c1nn(-c2ccccc2)c2c1C(=O)CSC(c1ccccc1Cl)N2` (centres undefined), the growth in [1] is 38.3%; in assay [2], 36.4%; in assay [3] it was 27.6%; in assay [4] it was 22.4%; in assay [5], 11.7%; in assay [6], 39.8%. Also, the growth in assay [7] is 25.7%; in assay [19] it was 2.17% (active); in [8], 26.7%; in assay [10] it was 53.5%; in assay [11] it was 66%; in assay [12] it was -10.4% (active). Also, the growth is 50.4% in assay [13]; -13.4% (active) in [14]; 15.7% in [15]; 77.4% in assay [16]; 11.2% in assay [17].

The values above are taken from PubChem BioAssay (NCI).
